Test results from PubChem BioAssay (Tox21).
Values without a mark were called inactive. Records with an inconclusive call do not appear. A call without a number means that no potency is given here. Activity calls are given as the source filed them. Calls follow the shape of the dose curve; as a rule, active = well fitted curve in the direction sought with a large enough effect in the repeat runs; inconclusive = weak or mixed curves; inactive = no such curve, though single readings can be large; an effect the other way counts as inactive or inconclusive.

Legend:
[1] = Caspase-3/7 induction in CHO-K1 cells by small molecules, qHTS assay (AID 1346980); also: nearly all actives have a fitted effect of over 15% in size; also: potency is read from the fitted curve at half-maximal effect
How it was run: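 Wild-type cells were seeded at 1,500 per well and settled 5 hr at 37 C, 5% CO2, then exposed to DMSO-dissolved compounds for 17 hr. Caspase-Glo 3/7 reagent was added, and luminescence was read after 30min at room temperature.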

[2] = biological target: Cytochrome P450 2D6 (Homo sapiens) (UniProt P10635); experiment: Cytochrome P450 Family 2 Subfamily D Member 6 (CYP2D6) small molecule antagonists: luciferase reporter qHTS assay (AID 1671196); also: nearly all actives have a fitted effect of over 50% in size; also: potency is read from the fitted curve at half-maximal effect; as to activity change, negative = inhibition: series mostly up to about 120 µM
How it was run: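 CYP2D6 enzyme–substrate mix was held with compound for 10 min at room temperature, then NADPH regeneration solution was added and the reaction ran 1 h at room temperature. Luciferin product was detected by luminescence after 20 min with detection reagent.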

[3] = biological target: Cytochrome P450 2C19 (Homo sapiens) (UniProt P33261); experiment: Cytochrome P450 Family 2 Subfamily C Member 19 (CYP2C19) small molecule antagonists: luciferase reporter qHTS assay (AID 1671197); also: nearly all actives have a fitted effect of over 65% in size; also: potency is read from the fitted curve at half-maximal effect; as to activity change, negative = inhibition: series mostly up to about 120 µM
How it was run: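 Enzyme-substrate mix with proluciferin substrate (P450-Glo CYP2C19 system) preincubated with compounds 10 min at room temperature; NADPH regeneration solution added, 37C for 1 h; detection reagent stops reaction, luminescence read after 20 min. Ketoconazole positive control.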

[4] = biological target: Cytochrome P450 2C9 (Homo sapiens) (UniProt P11712); experiment: Cytochrome P450 Family 2 Subfamily C Member 9 (CYP2C9) small molecule antagonists: luciferase reporter qHTS assay (AID 1671198); also: nearly all actives have a fitted effect of over 50% in size; also: potency is read from the fitted curve at half-maximal effect; as to activity change, negative = inhibition: series mostly up to about 120 µM
How it was run: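 CYP2C9 activity was measured with a P450-Glo proluciferin substrate. Enzyme–substrate mix was held with compound for 10 min at room temperature, then NADPH regeneration solution was added for 1 h at 37C. Luciferin product was read as luminescence.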

[5] = biological target: Cytochrome P450 1A2 (Homo sapiens) (UniProt P05177); experiment: Cytochrome P450 Family 1 Subfamily A Member 2 (CYP1A2) small molecule antagonists: luciferase reporter qHTS assay (AID 1671199); also: nearly all actives have a fitted effect of over 50% in size; also: potency is read from the fitted curve at half-maximal effect; as to activity change, negative = inhibition: series mostly up to about 120 µM
How it was run: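 Human CYP1A2 activity measured with a P450-Glo proluciferin substrate; compounds in DMSO preincubated 10 min at room temperature with enzyme-substrate mix, then NADPH regeneration system added for 1 h. Luciferin detection reagent, 20 min, luminescence read.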

[6] = biological target: Cytochrome P450 3A4 (Homo sapiens) (UniProt P08684); experiment: Cytochrome P450 Family 3 Subfamily A Member 4 (CYP3A4) small molecule antagonists: luciferase reporter qHTS assay (AID 1671201); also: nearly all actives have a fitted effect of over 50% in size; also: potency is read from the fitted curve at half-maximal effect; as to activity change, negative = inhibition: series mostly up to about 120 µM
How it was run: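 Enzyme and proluciferin substrate are mixed with test chemicals for 10 min, then NADPH regeneration system drives turnover for 1 h at room temperature. A detection reagent halts the reaction; luminescence after 20 min gives relative activity.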

[7] = Caspase-3/7 induction in HepG2 cells by small molecules, qHTS cell viability counter screen (AID 1346981); also: nearly all actives have a fitted effect of over 30% in size; also: potency is read from the fitted curve at half-maximal effect; as to activity change, negative = cytotoxicity: series mostly up to about 92 µM
How it was run: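 Wild-type HepG2 cells (2,000/well) were allowed to settle for 5 hr at 37 C, 5% CO2, then dosed with compounds in DMSO by pin transfer. After 16 hr at 37 C, CellTiter-Fluor was added and fluorescence read 1 hr later.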

[8] = biological target: Nuclear receptor subfamily 1 group I member 2 (Homo sapiens) (UniProt O75469); experiment: Human pregnane X receptor (PXR) small molecule agonists, qHTS assay (AID 1346982); also: nearly all actives have a fitted effect of over 35% in size; also: potency is read from the fitted curve at half-maximal effect
How it was run: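 PXR-Luc HepG2 cells (CYP3A4 promoter-driven luciferase) were seeded in medium with 5% charcoal-stripped FBS, left 5 hr at 37 C, then exposed to compounds in DMSO for 24 hr. Luminescence was read after ONE-Glo addition.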

[9] = biological target: Nuclear receptor subfamily 1 group I member 2 (Rattus norvegicus) (UniProt Q9R1A7); experiment: Rat pregnane X receptor (rPXR) activation by small molecules, qHTS assay (AID 1346983); conditions: rPXR luciferase reporter cells, One-Glo luminescence, 24 h; max activation: stronger effect = higher value; also: nearly all actives have a fitted effect of over 20% in size
How it was run: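 Cell-based rPXR luciferase reporter assay, 2,000 cells per well, rested 5hr at 37 C before compound addition in DMSO, then 24 hr at 37 C. One-Glo reagent was added and luminescence read after 30 min at room temperature.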

[10] = biological target: Nuclear receptor subfamily 1 group I member 2 (Homo sapiens) (UniProt O75469); experiment: CYP3A4 induction through human pregnane X receptor (PXR) by small molecules, qHTS assay (AID 1346984); also: nearly all actives have a fitted effect of over 40% in size
How it was run: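 DPX-2 cells (HepG2 co-transfected with PXR and CYP3A4 promoter-luciferase) treated with compounds 24 h at 37C; luciferin-IPA CYP3A4 substrate 3uM final added for 3 h, then One-Glo; luminescence read. qHTS format.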

[11] = biological target: Voltage-gated inwardly rectifying potassium channel KCNH2 (Homo sapiens) (UniProt Q12809); experiment: Human Ether-a-go-go-Related Gene (hERG) channel small molecule antagonists: fluorescence cell-based qHTS assay (AID 1671200); also: nearly all actives have a fitted effect of over 50% in size; also: potency is read from the fitted curve at half-maximal effect;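 as to activity change, negative = inhibition: hERG-expressing U2OS cells given a thallium stimulus after FluxOR II dye loading; series mostly up to about 77 µM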
How it was run: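 First, 1000 cells per well are seeded and cultured overnight at 37 C. Next, FluxOR II dye is loaded for 1 h at room temperature, protected from light. After 10 more minutes, stimulus is added and fluorescence is read.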

[12] = biological target: Nuclear receptor subfamily 1 group I member 2 (Homo sapiens) (UniProt O75469); experiment: Human pregnane X receptor (PXR) activation by small molecules, qHTS assay (AID 1346985); also: nearly all actives have a fitted effect of over 40% in size; also: potency is read from the fitted curve at half-maximal effect
How it was run: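 DPX-2 cells (HepG2 co-transfected with a PXR response element and a CYP3A4-promoter luciferase construct) were seeded at 2,000 per well, rested 5 hr at 37C, then exposed to DMSO-dissolved compounds for 24 hr. Activation was read as luciferase luminescence.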

Cytochrome P450 2C19 (Homo sapiens), sequence (P33261 whole entry, looked up): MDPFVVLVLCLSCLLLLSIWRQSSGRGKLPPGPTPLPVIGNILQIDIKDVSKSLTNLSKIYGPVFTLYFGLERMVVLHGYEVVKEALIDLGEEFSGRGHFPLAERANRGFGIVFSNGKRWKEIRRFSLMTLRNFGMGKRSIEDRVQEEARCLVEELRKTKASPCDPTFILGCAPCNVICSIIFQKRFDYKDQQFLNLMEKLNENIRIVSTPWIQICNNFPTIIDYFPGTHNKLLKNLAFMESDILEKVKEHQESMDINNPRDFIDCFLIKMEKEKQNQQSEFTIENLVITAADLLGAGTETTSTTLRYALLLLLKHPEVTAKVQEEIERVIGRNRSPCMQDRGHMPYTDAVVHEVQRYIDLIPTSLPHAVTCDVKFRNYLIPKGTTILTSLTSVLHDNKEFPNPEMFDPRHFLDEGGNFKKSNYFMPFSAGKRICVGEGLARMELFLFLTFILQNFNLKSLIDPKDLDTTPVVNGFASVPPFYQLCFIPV
Nuclear receptor subfamily 1 group I member 2 (Homo sapiens), sequence (O75469 whole entry, looked up): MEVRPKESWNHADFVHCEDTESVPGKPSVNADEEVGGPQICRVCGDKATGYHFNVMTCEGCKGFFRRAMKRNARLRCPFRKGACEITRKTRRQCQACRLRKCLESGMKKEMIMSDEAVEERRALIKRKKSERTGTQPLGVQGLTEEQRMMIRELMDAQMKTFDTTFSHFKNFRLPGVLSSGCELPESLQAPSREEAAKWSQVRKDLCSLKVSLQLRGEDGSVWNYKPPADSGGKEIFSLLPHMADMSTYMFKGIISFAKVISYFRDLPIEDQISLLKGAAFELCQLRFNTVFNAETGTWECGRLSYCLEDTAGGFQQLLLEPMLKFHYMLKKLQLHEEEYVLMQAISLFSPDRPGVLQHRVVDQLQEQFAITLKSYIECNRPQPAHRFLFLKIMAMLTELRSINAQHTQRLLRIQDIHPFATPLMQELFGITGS
Cytochrome P450 2D6 (Homo sapiens), sequence (P10635 whole entry, looked up): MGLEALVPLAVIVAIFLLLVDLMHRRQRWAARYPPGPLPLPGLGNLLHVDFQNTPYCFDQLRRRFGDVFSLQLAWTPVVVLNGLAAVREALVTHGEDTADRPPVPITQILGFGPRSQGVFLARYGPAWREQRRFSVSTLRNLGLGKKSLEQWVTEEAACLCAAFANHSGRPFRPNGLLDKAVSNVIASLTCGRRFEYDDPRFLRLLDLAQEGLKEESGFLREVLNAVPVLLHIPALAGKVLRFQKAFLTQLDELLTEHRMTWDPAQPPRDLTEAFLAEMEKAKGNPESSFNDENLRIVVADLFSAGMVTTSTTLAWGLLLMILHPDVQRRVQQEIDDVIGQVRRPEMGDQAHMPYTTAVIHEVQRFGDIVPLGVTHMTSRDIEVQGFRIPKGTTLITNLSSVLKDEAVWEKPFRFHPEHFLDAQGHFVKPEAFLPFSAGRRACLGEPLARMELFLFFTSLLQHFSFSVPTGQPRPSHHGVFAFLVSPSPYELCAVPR
Cytochrome P450 1A2 (Homo sapiens), sequence (P05177 whole entry, looked up): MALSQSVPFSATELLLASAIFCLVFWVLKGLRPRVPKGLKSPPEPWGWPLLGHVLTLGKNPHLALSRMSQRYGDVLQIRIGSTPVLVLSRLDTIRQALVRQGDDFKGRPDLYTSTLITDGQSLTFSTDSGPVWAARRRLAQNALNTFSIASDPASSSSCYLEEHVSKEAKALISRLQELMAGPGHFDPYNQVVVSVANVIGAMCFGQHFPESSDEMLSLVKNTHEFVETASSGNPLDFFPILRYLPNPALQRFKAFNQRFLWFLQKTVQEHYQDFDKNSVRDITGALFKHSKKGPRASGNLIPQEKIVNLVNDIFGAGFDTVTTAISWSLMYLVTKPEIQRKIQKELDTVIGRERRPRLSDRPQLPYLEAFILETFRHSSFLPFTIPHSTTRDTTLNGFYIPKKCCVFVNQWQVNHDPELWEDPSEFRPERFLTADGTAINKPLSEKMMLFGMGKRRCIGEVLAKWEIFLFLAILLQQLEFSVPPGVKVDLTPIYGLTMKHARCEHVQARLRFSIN
Cytochrome P450 2C9 (Homo sapiens), sequence (P11712 whole entry, looked up): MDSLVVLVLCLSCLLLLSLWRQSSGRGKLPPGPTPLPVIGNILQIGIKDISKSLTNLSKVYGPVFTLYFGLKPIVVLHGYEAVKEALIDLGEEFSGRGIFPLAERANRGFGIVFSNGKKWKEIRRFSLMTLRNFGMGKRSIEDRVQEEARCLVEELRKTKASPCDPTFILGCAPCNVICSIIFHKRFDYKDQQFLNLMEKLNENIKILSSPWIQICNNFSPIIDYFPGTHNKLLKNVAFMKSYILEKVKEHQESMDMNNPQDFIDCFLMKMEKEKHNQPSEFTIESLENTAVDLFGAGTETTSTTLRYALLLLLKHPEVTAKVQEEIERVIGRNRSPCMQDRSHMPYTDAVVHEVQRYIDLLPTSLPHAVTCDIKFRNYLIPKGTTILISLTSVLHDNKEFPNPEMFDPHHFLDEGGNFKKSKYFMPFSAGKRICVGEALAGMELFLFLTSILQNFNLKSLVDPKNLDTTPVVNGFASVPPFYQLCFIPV
Voltage-gated inwardly rectifying potassium channel KCNH2 (Homo sapiens), sequence (Q12809 whole entry, looked up): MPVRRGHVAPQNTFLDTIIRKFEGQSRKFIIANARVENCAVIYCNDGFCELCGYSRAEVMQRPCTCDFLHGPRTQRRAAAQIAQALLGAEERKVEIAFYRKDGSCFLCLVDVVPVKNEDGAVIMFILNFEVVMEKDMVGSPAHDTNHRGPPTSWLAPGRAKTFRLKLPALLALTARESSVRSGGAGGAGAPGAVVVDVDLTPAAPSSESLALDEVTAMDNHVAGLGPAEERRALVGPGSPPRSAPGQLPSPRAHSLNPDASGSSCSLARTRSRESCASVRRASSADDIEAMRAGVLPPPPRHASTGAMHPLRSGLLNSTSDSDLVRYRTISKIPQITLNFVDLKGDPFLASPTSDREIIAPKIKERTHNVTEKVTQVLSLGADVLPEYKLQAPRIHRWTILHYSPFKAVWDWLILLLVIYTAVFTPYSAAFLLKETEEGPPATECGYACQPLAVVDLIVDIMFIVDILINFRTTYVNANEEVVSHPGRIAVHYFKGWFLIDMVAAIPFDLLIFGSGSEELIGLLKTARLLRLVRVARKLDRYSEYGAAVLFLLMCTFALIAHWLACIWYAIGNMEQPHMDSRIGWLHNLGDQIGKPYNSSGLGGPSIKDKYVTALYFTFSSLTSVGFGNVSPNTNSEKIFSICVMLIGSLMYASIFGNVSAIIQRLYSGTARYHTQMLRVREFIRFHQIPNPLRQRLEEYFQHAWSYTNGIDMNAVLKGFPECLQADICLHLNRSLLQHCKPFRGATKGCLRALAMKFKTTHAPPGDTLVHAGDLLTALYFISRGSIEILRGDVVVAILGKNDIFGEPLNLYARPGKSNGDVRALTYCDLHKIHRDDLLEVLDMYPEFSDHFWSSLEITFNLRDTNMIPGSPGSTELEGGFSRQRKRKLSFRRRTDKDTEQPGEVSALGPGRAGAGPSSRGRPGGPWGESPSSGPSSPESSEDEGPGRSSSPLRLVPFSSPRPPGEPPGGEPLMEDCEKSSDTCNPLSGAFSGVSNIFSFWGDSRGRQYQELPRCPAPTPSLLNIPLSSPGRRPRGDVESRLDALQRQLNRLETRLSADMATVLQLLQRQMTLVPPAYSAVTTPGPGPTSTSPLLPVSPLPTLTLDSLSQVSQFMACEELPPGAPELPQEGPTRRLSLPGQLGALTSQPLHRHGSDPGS
Nuclear receptor subfamily 1 group I member 2 (Rattus norvegicus), sequence (Q9R1A7 whole entry, looked up): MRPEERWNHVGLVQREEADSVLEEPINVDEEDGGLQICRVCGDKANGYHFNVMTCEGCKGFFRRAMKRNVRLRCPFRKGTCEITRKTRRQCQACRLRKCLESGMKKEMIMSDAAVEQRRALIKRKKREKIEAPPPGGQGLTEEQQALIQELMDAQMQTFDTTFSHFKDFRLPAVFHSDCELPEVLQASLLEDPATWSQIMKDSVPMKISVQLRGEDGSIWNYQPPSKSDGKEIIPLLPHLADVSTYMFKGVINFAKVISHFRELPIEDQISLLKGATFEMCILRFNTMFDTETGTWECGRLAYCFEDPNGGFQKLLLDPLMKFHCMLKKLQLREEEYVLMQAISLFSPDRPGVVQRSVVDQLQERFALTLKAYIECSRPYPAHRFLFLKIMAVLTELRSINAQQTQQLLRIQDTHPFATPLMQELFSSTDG
Cytochrome P450 3A4 (Homo sapiens), sequence (P08684 whole entry, looked up): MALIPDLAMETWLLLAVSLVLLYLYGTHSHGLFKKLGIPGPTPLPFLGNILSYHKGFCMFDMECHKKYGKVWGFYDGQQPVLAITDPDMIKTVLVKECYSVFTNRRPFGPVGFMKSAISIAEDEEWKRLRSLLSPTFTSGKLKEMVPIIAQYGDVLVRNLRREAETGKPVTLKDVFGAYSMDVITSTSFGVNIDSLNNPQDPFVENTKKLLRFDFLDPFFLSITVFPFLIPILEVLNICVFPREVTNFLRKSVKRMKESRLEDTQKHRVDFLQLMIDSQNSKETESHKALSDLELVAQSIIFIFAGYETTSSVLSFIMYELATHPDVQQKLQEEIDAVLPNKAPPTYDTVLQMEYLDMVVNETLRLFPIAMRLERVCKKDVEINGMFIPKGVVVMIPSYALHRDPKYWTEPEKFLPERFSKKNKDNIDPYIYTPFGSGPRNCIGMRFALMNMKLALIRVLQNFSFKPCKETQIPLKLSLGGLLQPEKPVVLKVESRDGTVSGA

CCCCCCCCOC(=O)c1cc(O)c(O)c(O)c1
Potency [1]: 1.54 µM (active) | Potency [2]: 11.2 µM (active) | Potency [3]: 5.64 µM (active) | Potency [4]: 2.24 µM (active) | Potency [5]: 71 µM (active) | Potency [6]: 35.6 µM (active)

CCCCCN=C(N)N/N=C/c1c[nH]c2ccc(OC)cc12
Potency [7]: 26.6 µM (active) | Potency [8]: inactive | max activation [9]: -0.704% | Potency [10]: inactive | Potency [2]: inactive | Potency [3]: inactive | Potency [4]: 38.9 µM (active) | Potency [5]: 4.9 µM (active) | Potency [11]: 10.7 µM (active) | Potency [6]: inactive

CN1CCN(c2ccccc2/C=C2\SCCN(c3ccc(Cl)c(Cl)c3)C2=O)CC1
Potency [7]: 61.1 µM (active) | Potency [2]: 7.1 µM (active) | Potency [4]: 10 µM (active) | Potency [11]: 2.19 µM (active) | Potency [6]: 3.99 µM (active)

CN[C@H]1CC[C@@H](c2ccc(Cl)c(Cl)c2)c2ccc(S(N)(=O)=O)cc21
Potency [7]: 61.1 µM (active) | Potency [8]: inactive | Potency [2]: 1.42 µM (active) | Potency [3]: 50.2 µM (active) | Potency [4]: 39.9 µM (active) | Potency [5]: inactive | Potency [6]: 28.3 µM (active)

CC(=O)[C@]1(O)Cc2c(O)c3c(c(O)c2[C@@H](O[C@H]2C[C@H](N)[C@H](O)[C@H](C)O2)C1)C(=O)c1ccccc1C3=O
Potency [7]: 11.9 µM (active) | Potency [8]: inactive | Potency [10]: inactive | Potency [12]: inactive

C=C[Si](C)(C)Cl
activity change, negative = cytotoxicity [7]: -0.712% [at 8.39 µM] | activation [8]: 4.97% [at 8.39 µM] | activity change, negative = inhibition [2]: 0.847% [at 10.5 µM] | activity change, negative = inhibition [3]: -15.5% [at 10.5 µM] | activity change, negative = inhibition [4]: -1.65% [at 10.5 µM] | activity change, negative = inhibition [5]: -9.04% [at 10.5 µM] | activity change, negative = inhibition [11]: -2.91% [at 6.97 µM] | activity change, negative = inhibition [6]: 0.89% [at 10.5 µM]

CSc1ccc(O)cc1C
Potency [1]: inactive | Potency [5]: 63.3 µM (active) | Potency [11]: inactive

CC1=C(/C=C/C(C)=C/C=C/C(C)=C\C(=O)O)C(C)(C)CCC1
Potency [7]: inactive | Potency [8]: 34.5 µM (active) | Potency [3]: 40 µM (active) | Potency [4]: 40 µM (active) | Potency [5]: 40 µM (active) | Potency [6]: 22.5 µM (active)

Cc1c(Cl)c(=O)oc2cc(O)ccc12
Potency [1]: inactive | Potency [2]: inactive | Potency [4]: inactive | Potency [5]: 17.8 µM (active) | Potency [11]: inactive | Potency [6]: inactive

Nc1cc([N+](=O)[O-])cc(Cl)c1O
Potency [7]: 61.1 µM (active) | Potency [8]: inactive | Potency [2]: inactive | Potency [3]: 79.6 µM (active) | Potency [4]: 39.9 µM (active) | Potency [11]: inactive

CCOc1ccc([N+](=O)[O-])cc1
Potency [1]: inactive | Potency [8]: inactive | Potency [4]: 16.1 µM (active) | Potency [5]: 32.2 µM (active) | Potency [6]: 72.1 µM (active)

CCC1(C)C(=O)N(Cl)C(=O)N1Cl (stereo not given)
Potency [7]: inactive | Potency [8]: inactive | Potency [4]: inactive | Potency [5]: inactive | Potency [11]: inactive | Potency [6]: inactive

CCN(CC)c1ccc(C=O)c(O)c1
Potency [7]: inactive | Potency [8]: 61.1 µM (active) | Potency [2]: inactive | Potency [4]: inactive | Potency [5]: 17.8 µM (active) | Potency [11]: inactive | Potency [6]: inactive

O=C1CCC(=O)N1
Potency [7]: inactive | Potency [8]: inactive | Potency [2]: inactive | Potency [3]: inactive | Potency [4]: inactive | Potency [5]: inactive | Potency [11]: inactive | Potency [6]: inactive

CN(C[C@@H](CC[N+]12CCC(C3CCCCC3)(CC1)CC2)c1ccc(Cl)c(Cl)c1)C(=O)c1cc(C(F)(F)F)cc(C(F)(F)F)c1
Potency [7]: 68.6 µM (active) | Potency [8]: inactive | Potency [2]: 15.9 µM (active) | Potency [3]: 5.64 µM (active) | Potency [4]: 39.9 µM (active) | Potency [5]: 71 µM (active) | Potency [6]: 2.24 µM (active)

COc1cc2ncnc(Nc3cccc(Cl)c3)c2cc1OC
caspase-3/7 activation [1]: -2.78% [at 19 µM] | activity change, negative = inhibition [11]: 7% [at 15.8 µM]

c1ccc(C[P+](c2ccccc2)(c2ccccc2)c2ccccc2)cc1
Potency [1]: inactive | Potency [4]: inactive | Potency [5]: inactive | Potency [11]: 3.09 µM (active) | Potency [6]: inactive

Cc1c[nH]c(=O)[nH]c1=O
Potency [1]: inactive | Potency [8]: inactive | Potency [3]: inactive | Potency [4]: inactive | Potency [11]: inactive | Potency [6]: inactive

CN1CCN(CCCN2c3ccccc3Sc3ccc(Cl)cc32)CC1
Potency [1]: inactive | Potency [4]: inactive | Potency [5]: 2.57 µM (active)

C=Cc1ccc(O)c(OC)c1
Potency [7]: inactive

CC/C(=C(/c1ccc(O)cc1)c1ccc(OCCN(C)C)cc1)c1ccccc1
Potency [7]: 28.5 µM (active)

C[C@H]1O[C@@H](O[C@H]2CC[C@@]3(C)[C@H](CC[C@@H]4[C@@H]3C[C@@H](O)[C@]3(C)[C@@H](C5=CC(=O)OC5)CC[C@]43O)C2)C[C@H](O)[C@@H]1O[C@H]1C[C@H](O)[C@H](O[C@H]2C[C@H](O)[C@H](O[C@@H]3O[C@H](CO)[C@@H](O)[C@H](O)[C@H]3O)[C@@H](C)O2)[C@@H](C)O1
Potency [12]: inactive

C=C1C(CCl)(CCl)C2(Cl)C(Cl)C(Cl)C1(Cl)C2(Cl)Cl (stereo not given)
Potency [12]: 15.8 µM (active)

CS(=O)(=O)c1ccc([C@@H](O)[C@@H](COC(=O)CN)NC(=O)C(Cl)Cl)cc1
max activation [9]: -5.77% | Potency [10]: inactive

CC(C)=CCC/C(C)=C/CC/C(C)=C/CC/C(C)=C/CC1=C(C)C(=O)c2ccccc2C1=O
max activation [9]: -1.32% | Potency [10]: inactive

O=P(O)(O)CP(=O)(O)O
max activation [9]: -0.378% | Potency [10]: inactive

O=C(O)[C@@H]1C[C@H](CP(=O)(O)O)CCN1
max activation [9]: -5.85% | Potency [10]: inactive | Potency [12]: inactive

C/C=C/C1=C(C(=O)O)N2C(=O)[C@@H](NC(=O)[C@H](N)c3ccc(O)cc3)[C@H]2SC1
max activation [9]: -4.1% | Potency [10]: inactive

O=C1CC[C@@H](C(=O)N[C@H]2C[C@@H]2c2ccccc2)N1
max activation [9]: -3.97% | Potency [10]: inactive

CC1(C)S[C@@H]2[C@H](NC(=O)[C@H](N)c3ccc(O)cc3)C(=O)N2[C@H]1C(=O)O
max activation [9]: -0.49% | Potency [10]: inactive | Potency [12]: inactive

CC(C)C[C@@H](NC(=O)[C@@H](O)[C@H](N)Cc1ccccc1)C(=O)O
max activation [9]: -7.87% | Potency [10]: inactive

FC(F)(F)C(F)(F)C(F)(F)C(F)(F)C(F)(F)F
max activation [9]: -2.03% | Potency [10]: inactive

CC1=C(/C=C/C(C)=C/C=C/C(C)=C/C=C/C=C(C)/C=C/C=C(C)/C=C/C2=C(C)CCCC2(C)C)C(C)(C)CCC1
max activation [9]: -2.1% | Potency [10]: inactive

CCCC(CCC)C(=O)OC1C[C@H]2CC[C@@H](C1)[N+]2(C)C (stereo not given in full)
max activation [9]: -0.777% | Potency [10]: inactive

C[C@@H]1O[C@@H](OC[C@H]2O[C@@H](Oc3c(-c4ccc(OCCO)c(OCCO)c4)oc4cc(OCCO)cc(O)c4c3=O)[C@H](O)[C@@H](O)[C@@H]2O)[C@H](O)[C@H](O)[C@H]1O
max activation [9]: -1.87% | Potency [10]: inactive
